Drawing on paper PMC4242493, “Sequence specificity incompletely defines the genome-wide occupancy of Myc”, this text covers binding signal for 166 sequences.

Whole data set: some 33,000 sequences, median “normalized occupancy” near 0.075, cut for the highest 2% near 0.095. The list comes from a sample in which the highest values are over-represented; it also holds similar and randomly drawn sequences.

Sequence of MaxL homodimer (P61244 whole entry): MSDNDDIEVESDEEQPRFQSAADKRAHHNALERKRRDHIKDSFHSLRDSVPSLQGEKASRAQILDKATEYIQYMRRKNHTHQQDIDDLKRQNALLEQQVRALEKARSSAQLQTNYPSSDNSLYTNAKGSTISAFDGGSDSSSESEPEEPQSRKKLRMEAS

This assay addresses MaxL homodimer (Homo sapiens, UniProt P61244 1-160). Briefly: universal protein-binding microarray (PBM); PBS-based mixture, 10 nM His-tagged protein dimer, 2% milk, 200 ng/uL BSA, 50 ng/uL salmon testes DNA, 0.02% TX-100; detection with Alexa 488 anti-His antibody;; high values mean tight binding. Conditions: protein: recombinant; tags: C-terminal His-tag (pET21a); chain copies: 2; dsDNA, one strand shown. In outline:
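Agilent 4 x 44 K arrays carrying the 'all 10-mer' universal design were incubated with His-tagged protein dimer at 10 nM. Protein that bound was tagged using fluorophore-conjugated anti-His antibody at 10 ng/μL, and a GenePix 4400A scanned the arrays to give an intensity for every 8-mer. Each binding occupancy value expresses an intensity relative to the top-ranked intensity.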
Take CAGCGTCA: the binding signal stood at 0.0719 normalized occupancy.

As for CTAAGGTC, the binding signal is 0.0732 normalized occupancy.

Regarding AATGTATC, the binding signal was 0.0876 normalized occupancy.

As to AAATAGCA, the binding signal came out at 0.0843 normalized occupancy.

With ACATGTGC, the binding signal was determined as 0.197 normalized occupancy.

In the case of TATGTGAA, the binding signal is 0.0871 normalized occupancy.

In the case of ATGGCATC, the binding signal amounted to 0.0919 normalized occupancy.

As to ACCCCATA, the binding signal worked out at 0.0838 normalized occupancy.

As to GTCACTAA, the binding signal is 0.0757 normalized occupancy.

With CCGCGTAA, the binding signal amounted to 0.0729 normalized occupancy.

Consider TAATTGTA, for which the binding signal came out at 0.0773 normalized occupancy.

With AACACGAA, the binding signal worked out at 0.0741 normalized occupancy.

On to ACAGCATG, for which the binding signal is 0.127 normalized occupancy.

Regarding CACATGCC, the binding signal was 0.134 normalized occupancy.

In the case of ACATGGAT, the binding signal is 0.101 normalized occupancy.

In the case of CACAACCA, the binding signal is 0.0825 normalized occupancy.

In the case of CACATGAG, the binding signal is 0.109 normalized occupancy.

Turning to AAAATGAC, the binding signal came out at 0.0766 normalized occupancy.

Turning to TCTCCAAA, the binding signal worked out at 0.0803 normalized occupancy.

With TCACGTAA, the binding signal stood at 0.086 normalized occupancy.

On to AGTCACAT, for which the binding signal was 0.101 normalized occupancy.

For the sequence CTGCATGA, the binding signal was found to be 0.083 normalized occupancy.

Turning to ACTAGTTA, the binding signal was determined as 0.0749 normalized occupancy.

For CCGTGATA, the binding signal turned out to be 0.0782 normalized occupancy.

Regarding AAACGTGG, the binding signal came to 0.123 normalized occupancy.

As to CCGAGTGC, the binding signal amounted to 0.0748 normalized occupancy.

As to ATCGTGTG, the binding signal stood at 0.0889 normalized occupancy.

Regarding CAAGGGGC, the binding signal turned out to be 0.0772 normalized occupancy.

In the case of TATGCTGA, the binding signal was 0.0773 normalized occupancy.

Turning to GGACGTGA, the binding signal is 0.0764 normalized occupancy.

On to AGAACGAC, for which the binding signal came to 0.0774 normalized occupancy.

For the sequence ACATGAGC, the binding signal worked out at 0.0906 normalized occupancy.

On to ACGTGATC, for which the binding signal came out at 0.108 normalized occupancy.

With ACCATGTA, the binding signal is 0.0876 normalized occupancy.

Regarding AATCATGC, the binding signal stood at 0.0958 normalized occupancy.

Regarding GGTGGTAA, the binding signal worked out at 0.0793 normalized occupancy.

For the sequence CAGTGCTC, the binding signal was 0.0745 normalized occupancy.

In the case of CATGTGAG, the binding signal was found to be 0.128 normalized occupancy.

Consider CGCCAACA, for which the binding signal is 0.0741 normalized occupancy.

In the case of GTGCATGA, the binding signal worked out at 0.0961 normalized occupancy.

For the sequence GCGATTCC, the binding signal worked out at 0.0814 normalized occupancy.

As for TACATACA, the binding signal was 0.092 normalized occupancy.

On to CTATGGCA, for which the binding signal is 0.0779 normalized occupancy.

In the case of AGATGTGG, the binding signal is 0.0868 normalized occupancy.

Consider CTACTAGA, for which the binding signal was 0.0787 normalized occupancy.

As for ACGCCACT, the binding signal was 0.0784 normalized occupancy.

For the sequence CGGCGTGC, the binding signal amounted to 0.0923 normalized occupancy.

With GGAGAGCA, the binding signal came to 0.0742 normalized occupancy.

On to ATACTGGC, for which the binding signal was found to be 0.0812 normalized occupancy.

On to ACACGCAT, for which the binding signal came to 0.0976 normalized occupancy.

As for ACGGTAGA, the binding signal turned out to be 0.0739 normalized occupancy.

As to AGCATGGG, the binding signal is 0.106 normalized occupancy.

As to CTGCACAA, the binding signal was determined as 0.0745 normalized occupancy.

On to CCGTGAGA, for which the binding signal was 0.0755 normalized occupancy.

With AAATGACC, the binding signal is 0.0764 normalized occupancy.

Take CACCATGA: the binding signal was 0.0873 normalized occupancy.

Take CCGCGTAC: the binding signal came out at 0.0726 normalized occupancy.

Regarding AGCCCTTG, the binding signal is 0.0731 normalized occupancy.

Regarding ACCGCGTG, the binding signal stood at 0.182 normalized occupancy.

For AAATGCTA, the binding signal worked out at 0.0773 normalized occupancy.

On to AATAAGTA, for which the binding signal stood at 0.0754 normalized occupancy.

As to ATTGAAGC, the binding signal turned out to be 0.0724 normalized occupancy.

In the case of CCACATAG, the binding signal was determined as 0.0803 normalized occupancy.

AACGCGTA: the binding signal is 0.0792 normalized occupancy.

Consider TCGACAGA, for which the binding signal turned out to be 0.0736 normalized occupancy.

As for CATTTTAC, the binding signal amounted to 0.0853 normalized occupancy.

Turning to AAATGCAG, the binding signal came out at 0.0778 normalized occupancy.

In the case of AATGAGGG, the binding signal stood at 0.0862 normalized occupancy.

AATGGTTA: the binding signal came out at 0.0807 normalized occupancy.

Turning to CCCTTATA, the binding signal came out at 0.0809 normalized occupancy.

As to AGCCCTCC, the binding signal turned out to be 0.0723 normalized occupancy.

As for CAAATGGG, the binding signal was 0.0805 normalized occupancy.

As to CATGACCG, the binding signal came to 0.0795 normalized occupancy.

In the case of CGCTTATA, the binding signal stood at 0.0805 normalized occupancy.

Take AATGCAGG: the binding signal is 0.08 normalized occupancy.

As for ATGCATCC, the binding signal stood at 0.0863 normalized occupancy.

For ACAGAAGA, the binding signal was determined as 0.0734 normalized occupancy.

For GACGAGAC, the binding signal worked out at 0.0761 normalized occupancy.

For AAACGACC, the binding signal was found to be 0.0727 normalized occupancy.

On to AGATACAC, for which the binding signal turned out to be 0.0831 normalized occupancy.

ATGTCAAT: the binding signal is 0.0778 normalized occupancy.

On to ACGGTGGC, for which the binding signal turned out to be 0.079 normalized occupancy.

For the sequence CAAATGAC, the binding signal was found to be 0.0825 normalized occupancy.

As to TATAAGAA, the binding signal was found to be 0.0821 normalized occupancy.

Consider GACATTGA, for which the binding signal turned out to be 0.078 normalized occupancy.

AATGTGTC: the binding signal was determined as 0.095 normalized occupancy.

With ATAGCGTA, the binding signal came to 0.0819 normalized occupancy.

Regarding ACACACGT, the binding signal stood at 0.0986 normalized occupancy.

As to AAAGCAGT, the binding signal came to 0.0719 normalized occupancy.

In the case of CTGCACGC, the binding signal came to 0.0997 normalized occupancy.

With ATCACGTG, the binding signal stood at 0.363 normalized occupancy.

As to CATCATGC, the binding signal was determined as 0.0995 normalized occupancy.

For AAATGTAT, the binding signal stood at 0.0812 normalized occupancy.

Take GAGTCTGA: the binding signal came out at 0.0726 normalized occupancy.

For ATCCATGC, the binding signal is 0.0942 normalized occupancy.

Consider AACGTGCG, for which the binding signal worked out at 0.108 normalized occupancy.

As for AGTAAAAA, the binding signal is 0.0773 normalized occupancy.

For ATGCCCGG, the binding signal stood at 0.0744 normalized occupancy.

Regarding TTAGTAAA, the binding signal was 0.0726 normalized occupancy.

As to CTTGCACA, the binding signal is 0.0801 normalized occupancy.

In the case of CAGCGGTA, the binding signal was 0.0751 normalized occupancy.

As for ACCTCGAG, the binding signal was 0.0843 normalized occupancy.

Regarding ATGGCTCA, the binding signal stood at 0.0798 normalized occupancy.

As for CTCAACCC, the binding signal is 0.072 normalized occupancy.

As for CGTCACTC, the binding signal was 0.074 normalized occupancy.

In the case of CCACGTCG, the binding signal came out at 0.086 normalized occupancy.

On to AAAACGTG, for which the binding signal was found to be 0.122 normalized occupancy.

On to AATGGGAA, for which the binding signal was 0.0775 normalized occupancy.

With AATGCTGG, the binding signal was 0.0789 normalized occupancy.

Take CTGTAATA: the binding signal is 0.0777 normalized occupancy.

With CAACAATC, the binding signal was 0.0759 normalized occupancy.

For ACGCATTC, the binding signal was found to be 0.0764 normalized occupancy.

As to GATGGCAA, the binding signal was found to be 0.0752 normalized occupancy.

For the sequence CAACGTAC, the binding signal is 0.0758 normalized occupancy.

Turning to ATGCCACG, the binding signal turned out to be 0.101 normalized occupancy.

With CAAACGTA, the binding signal is 0.0729 normalized occupancy.

With TCGTGCAA, the binding signal is 0.0766 normalized occupancy.

As for GTGCCTTA, the binding signal was determined as 0.0789 normalized occupancy.

With AGTCATGC, the binding signal stood at 0.096 normalized occupancy.

Consider GATGCTGA, for which the binding signal was determined as 0.0746 normalized occupancy.

Regarding GCACACGA, the binding signal was determined as 0.0896 normalized occupancy.

Turning to AGCACGAA, the binding signal stood at 0.0827 normalized occupancy.

For GACATGAC, the binding signal came out at 0.0811 normalized occupancy.

Turning to CAACCCAC, the binding signal amounted to 0.082 normalized occupancy.

CATGTCTC: the binding signal came to 0.0933 normalized occupancy.

In the case of CATTAGCG, the binding signal turned out to be 0.0779 normalized occupancy.

With CACATTGC, the binding signal was 0.0923 normalized occupancy.

Consider CGCAATCC, for which the binding signal stood at 0.0789 normalized occupancy.

For the sequence ATAATACC, the binding signal was 0.08 normalized occupancy.

Consider CAGTAATA, for which the binding signal was determined as 0.0775 normalized occupancy.

Take ACCATGCA: the binding signal was determined as 0.0972 normalized occupancy.

For the sequence AATCGGGA, the binding signal was 0.0782 normalized occupancy.

Turning to GCATGTAA, the binding signal is 0.0836 normalized occupancy.

AGCATATA: the binding signal came to 0.0807 normalized occupancy.

As for GAGTGGAC, the binding signal was 0.0761 normalized occupancy.

In the case of GAATGCCC, the binding signal was determined as 0.0765 normalized occupancy.

In the case of CAGGCATC, the binding signal is 0.0725 normalized occupancy.

As to GACGTGCC, the binding signal was determined as 0.0841 normalized occupancy.

For ATAGCATG, the binding signal was 0.103 normalized occupancy.

CCCACGAG: the binding signal turned out to be 0.0996 normalized occupancy.

Take ACATCGTG: the binding signal worked out at 0.0998 normalized occupancy.

Turning to ACACATAC, the binding signal was found to be 0.0823 normalized occupancy.

In the case of AGGTGACG, the binding signal was 0.075 normalized occupancy.

Regarding GTCAGAGA, the binding signal is 0.073 normalized occupancy.

For the sequence TCACGTGA, the binding signal is 0.19 normalized occupancy.

Regarding AACACGTA, the binding signal was found to be 0.083 normalized occupancy.

Turning to TCACGCGA, the binding signal amounted to 0.11 normalized occupancy.

Regarding CACCCATC, the binding signal was 0.0827 normalized occupancy.

Take GGCCACTA: the binding signal turned out to be 0.0777 normalized occupancy.

With CATTGGCG, the binding signal is 0.0762 normalized occupancy.

As for CAATGTGG, the binding signal came out at 0.097 normalized occupancy.

As for ATTAGCGG, the binding signal came out at 0.0719 normalized occupancy.

For the sequence CATGCACG, the binding signal was determined as 0.101 normalized occupancy.

With CAGGCGGG, the binding signal worked out at 0.0747 normalized occupancy.

As to TATGTGCA, the binding signal was determined as 0.084 normalized occupancy.

As to CACGTTCG, the binding signal is 0.0852 normalized occupancy.

On to ACGGGACA, for which the binding signal worked out at 0.0774 normalized occupancy.

For ACATTTTC, the binding signal amounted to 0.0796 normalized occupancy.

On to CCCGGTAG, for which the binding signal was 0.0721 normalized occupancy.

Take ACATGACC: the binding signal is 0.0952 normalized occupancy.

As for ATTATGAC, the binding signal was 0.0798 normalized occupancy.

As to AGGCACGC, the binding signal stood at 0.0914 normalized occupancy.

AACGTGAT: the binding signal is 0.11 normalized occupancy.

Turning to GATGTACA, the binding signal came to 0.0827 normalized occupancy.

Take AGCATATG: the binding signal came out at 0.103 normalized occupancy.

With AGCACGCG, the binding signal worked out at 0.156 normalized occupancy.
